The results in this text go back to PubChem BioAssay (EPA / NIEHS).

“And” between values parts separate entries of the source, which are not always exact repeats. Identical values can stand only once. More than one record can exist for a structure, and the calls need not agree. The source made the active and inactive calls. The calls were made as follows: active = hit-call score of the fitted dose curve at least 0.9, where 1 is the maximum; inactive = score below 0.9.

Assay [1] in a line: APR_HepG2_CellLoss_72hr: Apredica 72-hour HepG2 Assay for Cell Loss (AID 2282915). The note with it: high-content imaging. In outline: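 HepG2 cells exposed 72 h to compound at 0.39–200 uM (10 concentrations, duplicate) in 0.5% DMSO. Fixed with 3.7% formaldehyde and Hoechst 33342-stained. Imaged at 20x; nuclear count gives cell number, fitted bidirectionally versus DMSO.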
Assay [2] in a line: APR_HepG2_P-H2AX_72hr: Apredica 72-hour HepG2 Assay for H2AX Phosphorylation (AID 2282916).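 Also: phospho-histone H2A.x immunostain intensity per cell marking DNA damage.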 Conditions: imaging, actives raise or lower the signal. An outline of the steps: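 Phospho-H2A.x imaging endpoint in HepG2 after 72 hr compound exposure (0.39–200 uM, duplicate wells). Activity derived by bidirectional curve fitting with DMSO as baseline.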
Assay [3] in a line: APR_HepG2_MitoMembPot_72hr: Apredica 72-hour HepG2 Assay for Mitochondrial Membrane Potential (AID 2282917). The note with it: imaging, actives raise or lower the signal. In outline:
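HepG2 cells dosed 72 hr with compound at 0.39–200 uM in duplicate, 0.5% v/v DMSO final. Mitochondria stained with 250 nM MitoTracker Red CMXRos for 30 min before formaldehyde fixation, imaged by high-content fluorescence; bidirectional fit versus DMSO.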

Assay [4] can be described thus: APR_HepG2_MitoticArrest_72hr: Apredica 72-hour HepG2 Assay for Mitotic Arrest (AID 2282918). Conditions: high-content imaging, actives raise or lower the signal. An outline of the steps:
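Using high-content imaging of fixed HepG2 cells, phospho-histone H3 signal was measured following a 72 hr incubation with ten-point compound dilutions up to 200 uM. DMSO served as the negative control and baseline for bidirectional curve fitting.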

Assay [5] in a line: APR_HepG2_MicrotubuleCSK_72hr: Apredica 72-hour HepG2 Assay for Microtubule CSK Stabilty (AID 2282919). The note with it: HepG2 microtubule cytoskeleton, high-content imaging, actives raise or lower the signal. An outline of the steps:
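HepG2, 72 hr cmpd exposure, 0.39–200 uM (10 pts, duplicate), 0.5% DMSO. 3.7% formaldehyde fix, 0.5% Triton perm, anti-alpha-tubulin/Cy5 plus Hoechst. HCS fluorescence intensity; bidirectional fit vs DMSO baseline; taxol as positive control.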

A short description of assay [6]: APR_HepG2_P-H2AX_24hr: Apredica 24-hour HepG2 Assay for H2AX Phosphorylation (AID 2282920). Conditions: high-content imaging, actives raise or lower the signal. An outline of the steps: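 Human HepG2 liver cells, treated 24 hr with test chemicals (0.39–200 uM, final DMSO 0.5% v/v), are fixed and co-stained for phospho-H2A.x and c-Jun with Hoechst. Imaged intensity is fitted in both directions against DMSO controls.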

Assay [7] is described as follows: APR_HepG2_StressKinase_72hr: Apredica 72-hour HepG2 Assay for Stress Kinase (AID 2282921). The note with it: HepG2 stress kinase (phospho-c-Jun) imaging, actives raise or lower the signal. In outline:
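Stress kinase signal reflects nuclear phospho-c-Jun staining in fixed, permeabilized cells exposed 72 h to compound at 0.39–200 uM; DMSO-normalized, fitted for increases or decreases.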

The nature of assay [8]: APR_HepG2_StressKinase_24hr: Apredica 24-hour HepG2 Assay for Stress Kinase (AID 2282922). The note with it: HepG2 stress kinase (phospho-c-Jun) imaging, actives raise or lower the signal. In outline: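 Read-out: phospho-c-Jun immunofluorescence (Cy3 secondary) quantified by high-content imaging at 20x, nuclei defined by Hoechst 33342. Human HepG2 liver cells dosed 24 hr, 0.39–200 uM, DMSO 0.5% v/v; gain or loss of signal fitted relative to DMSO.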

The nature of assay [9]: APR_HepG2_p53Act_72hr: Apredica 72-hour HepG2 Assay for p53 Activation (AID 2282923).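 Also: average cellular p53 protein immunofluorescence intensity in HepG2 cells.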 Conditions: high-content imaging, actives raise or lower the signal. In outline: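 Fixed-cell p53 staining (sheep primary, Cy5 secondary) measured by fluorescence imaging following 72 hr treatment at 0.39–200 uM in 0.5% DMSO; DMSO served as negative control and baseline.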
Assay [10] in a line: APR_HepG2_MitoMass_72hr: Apredica 72-hour HepG2 Assay for Mitochondrial Mass (AID 2282924).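 Also: MitoTracker Red CMXRos stain intensity per cell imaged as mitochondrial mass.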 Conditions: high-content imaging, actives raise or lower the signal. An outline of the steps: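 Read-out: MitoTracker Red fluorescence intensity from automated imaging (20x, six fields per well) in human HepG2 liver cells. Dosing ran 72 hr, 0.39–200 uM, 0.5% DMSO; bidirectional curve fitting versus DMSO baseline.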

Assay [11] can be described thus: APR_HepG2_NuclearSize_72hr: Apredica 72-hour HepG2 Assay for Nuclear Size (AID 2282925). Conditions: high-content imaging, actives raise or lower the signal. In outline:
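Read-out: nuclear diameter from Hoechst 33342 images (ArrayScan, 20x, six fields/well), via cell-cycle image analysis. HepG2 were dosed 0.39–200 uM for 72 hr in 0.5% DMSO. Bidirectional fit relative to DMSO.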

Assay [12] in a line: ATG_CRE_CIS: Attagene CIS-FACTORIAL HepG2 Assay for human cAMP Responsive Element (CRE) binding protein 3 (AID 2282926). Conditions: HepG2 CRE cis-reporter, Attagene multiplexed mRNA; actives raise or lower the signal. In outline:
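Liver-derived HepG2, transfected with a CRE-containing reporter panel, exposed 24 h; transcript levels sized and quantified by capillary electrophoresis of labelled amplicons; signal changes either way referenced to vehicle.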

The target of assay [13] is CCAAT/enhancer-binding protein beta (Homo sapiens) (UniProt P17676). In words: ATG_C_EBP_CIS: Attagene CIS-FACTORIAL HepG2 Assay for human CCAAT/Enhancer Binding Protein (C/EBP) beta (AID 2282927). The note with it: HepG2 Attagene cis-factorial transcription factor reporter; actives raise or lower the signal. An outline of the steps:
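Transiently transfected HepG2 (MRTU library, endogenous TF-driven promoters); 24 h dosing; total RNA → oligo(dT) RT → PCR → 6-FAM primer extension → HpaI digest → CE; fit bidirectionally vs DMSO.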

A short description of assay [14]: ATG_CMV_CIS: Attagene CIS-FACTORIAL HepG2 Assay for human CMV (Internal Marker) (AID 2282928).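 Also: endpoint acts as a background internal control marker rather than a target.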 Conditions: HepG2 CMV promoter reporter, transcription factor profiling; actives raise or lower the signal. In outline:
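Fluorescence intensity of RT-PCR-derived reporter fragments, resolved by capillary electrophoresis, gives the signal. HepG2 liver cells bearing transfected cis-element reporters were treated 24 h; activity in either direction was fit relative to DMSO-treated controls.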

Assay [15] is described as follows: ATG_AP_1_CIS: Attagene CIS-FACTORIAL HepG2 Assay for human Activator Protein 1 (AP-1) (AID 2282931). The note with it: HepG2 Attagene cis-factorial AP-1 reporter mRNA; actives raise or lower the signal. In outline: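 Reporter transcripts were measured 24 h after dosing by RT-PCR and capillary electrophoresis of fluorescent fragments. Cells: HepG2 carrying transfected cis-regulated reporter constructs reading endogenous factor activity. Gain or loss fitted against DMSO.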

A short description of assay [16]: ATG_AP_2_CIS: Attagene CIS-FACTORIAL HepG2 Assay for human Activator Protein 2 (AP-2) (AID 2282932). Conditions: HepG2 AP-2 cis-reporter, Attagene transcription factor profiling; actives raise or lower the signal. An outline of the steps: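 Read-out: fluorescent reporter mRNA via RT-PCR and capillary electrophoresis, 24 h post-dose in transiently transfected HepG2. Endogenous factors drive cis-promoter reporters; gain or loss of signal fitted bidirectionally against DMSO.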

Assay [17] is described as follows: ATG_BRE_CIS: Attagene CIS-FACTORIAL HepG2 Assay for human Bone Morphogenetic Protein (BMP) Response Element (BRE) (AID 2282933). Conditions: HepG2 BMP response element reporter, Attagene transcription factor profiling; actives raise or lower the signal. In outline:
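Gain- or loss-of-signal was derived by bidirectional fitting against DMSO controls. The signal came from reporter mRNA, measured by RT-PCR and capillary electrophoresis, in HepG2 cells transiently carrying multiple reporter units and dosed for 24 h.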

Assay [18] deals with Retinoic acid receptor alpha (Homo sapiens) (UniProt P10276). In words: ATG_DR5_RAR_CIS: Attagene CIS-FACTORIAL HepG2 Assay for human Retinoic Acid Receptor Alpha (RARE), DR5 submotif (AID 2282934).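 As to AC50: reporter responds to endogenous RAR alpha beta and gamma in HepG2 not RARA alone.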 Conditions: HepG2 Attagene cis-factorial RARE DR5 reporter, mRNA; actives raise or lower the signal. An outline of the steps:
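Read-out: DR5-driven reporter transcript measured by RT-PCR, 6-FAM primer extension, HpaI digest and capillary electrophoresis. Human HepG2 liver cells carry transiently transfected cis-element reporter constructs; dosing lasts 24 h. Gain or loss of signal fitted against DMSO baseline.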

The nature of assay [19]: ATG_DR4_LXR_CIS: Attagene CIS-FACTORIAL HepG2 Assay for human Liver X Receptor (LXR), DR4 submotif (AID 2282929). Conditions: HepG2 Attagene DR4 cis-reporter, mRNA transcription; actives raise or lower the signal. In outline: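 Readout: reporter transcript fluorescence after RT-PCR and capillary electrophoresis, fitted bidirectionally against DMSO controls. Human HepG2 liver cells carried transiently transfected multiplexed reporter constructs; endogenous transcription factor activity measured 24 h post-dosing.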

In assay [20] the target is Aryl hydrocarbon receptor (Homo sapiens) (UniProt P35869). In words: ATG_Ahr_CIS: Attagene CIS-FACTORIAL HepG2 Assay for human Aryl Hydrocarbon Receptor (Ahr) (AID 2282930). Conditions: HepG2 AhR cis-factorial reporter transcription; actives raise or lower the signal. In outline: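 Read-out: reporter mRNA quantified by RT-PCR with fluorescent primer extension and capillary electrophoresis. Human HepG2 liver cells carried transfected cis-promoter reporter units and were exposed to chemical for 24 h; gain or loss fitted relative to DMSO.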
Sequence of Aryl hydrocarbon receptor (Homo sapiens) (P35869 whole entry, looked up): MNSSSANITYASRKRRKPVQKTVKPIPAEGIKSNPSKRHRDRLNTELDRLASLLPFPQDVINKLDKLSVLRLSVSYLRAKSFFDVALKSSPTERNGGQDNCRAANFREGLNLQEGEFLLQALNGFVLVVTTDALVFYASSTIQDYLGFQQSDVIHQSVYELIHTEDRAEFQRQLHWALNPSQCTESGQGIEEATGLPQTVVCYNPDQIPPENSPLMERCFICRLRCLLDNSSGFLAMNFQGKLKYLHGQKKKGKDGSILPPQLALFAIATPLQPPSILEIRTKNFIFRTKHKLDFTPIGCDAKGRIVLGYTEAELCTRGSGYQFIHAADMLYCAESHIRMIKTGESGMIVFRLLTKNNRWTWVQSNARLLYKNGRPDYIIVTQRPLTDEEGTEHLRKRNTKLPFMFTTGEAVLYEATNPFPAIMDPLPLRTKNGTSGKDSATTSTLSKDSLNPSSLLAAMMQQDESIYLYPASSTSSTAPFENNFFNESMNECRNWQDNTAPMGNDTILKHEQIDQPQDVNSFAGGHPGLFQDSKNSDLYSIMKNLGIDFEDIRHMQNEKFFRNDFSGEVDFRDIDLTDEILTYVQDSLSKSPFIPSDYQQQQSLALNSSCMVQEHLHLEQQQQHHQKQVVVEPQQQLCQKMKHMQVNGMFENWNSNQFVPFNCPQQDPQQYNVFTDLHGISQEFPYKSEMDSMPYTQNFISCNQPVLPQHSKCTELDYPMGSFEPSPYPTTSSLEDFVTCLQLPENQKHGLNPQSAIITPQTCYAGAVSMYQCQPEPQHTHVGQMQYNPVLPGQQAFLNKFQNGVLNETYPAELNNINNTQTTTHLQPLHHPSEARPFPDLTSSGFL

Sequence of CCAAT/enhancer-binding protein beta (Homo sapiens) (P17676 whole entry, looked up): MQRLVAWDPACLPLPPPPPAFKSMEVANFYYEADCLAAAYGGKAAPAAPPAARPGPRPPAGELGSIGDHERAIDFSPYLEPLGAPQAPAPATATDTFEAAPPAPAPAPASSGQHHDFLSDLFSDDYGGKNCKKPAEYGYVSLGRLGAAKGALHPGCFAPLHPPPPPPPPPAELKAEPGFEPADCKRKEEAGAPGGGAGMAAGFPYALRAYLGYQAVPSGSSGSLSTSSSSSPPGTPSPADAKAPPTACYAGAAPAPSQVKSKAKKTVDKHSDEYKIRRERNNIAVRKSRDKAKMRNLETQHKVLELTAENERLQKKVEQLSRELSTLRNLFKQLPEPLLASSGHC
Sequence of Retinoic acid receptor alpha (Homo sapiens) (P10276 whole entry, looked up): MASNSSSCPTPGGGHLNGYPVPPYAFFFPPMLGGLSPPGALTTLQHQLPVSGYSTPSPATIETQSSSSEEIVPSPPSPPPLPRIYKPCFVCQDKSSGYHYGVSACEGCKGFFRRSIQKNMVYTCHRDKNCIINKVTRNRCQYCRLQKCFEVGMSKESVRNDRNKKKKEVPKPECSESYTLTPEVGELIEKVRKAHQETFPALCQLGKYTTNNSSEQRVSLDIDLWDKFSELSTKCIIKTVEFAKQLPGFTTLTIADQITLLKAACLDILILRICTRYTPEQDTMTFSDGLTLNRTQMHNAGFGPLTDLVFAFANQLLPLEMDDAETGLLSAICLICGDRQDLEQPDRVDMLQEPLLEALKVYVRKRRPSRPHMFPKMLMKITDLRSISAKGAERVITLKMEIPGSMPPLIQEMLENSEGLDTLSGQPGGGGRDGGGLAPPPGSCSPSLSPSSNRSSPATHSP

For the molecule `COC(=O)c1ccccc1S(=O)(=O)NC(=O)N(C)c1nc(C)nc(OC)n1`, the call in [1], in assay [2], in assay [3], in assay [4], in [5] and in assay [6] was inactive. In addition, the molecule was called inactive in assay [7], in assay [8], in assay [9], in assay [10], in [11] and in [12]. In addition, the result in assay [13], in assay [14], in [15], in assay [16], in assay [17] and in [18] was inactive.
Usually AC50 stands for the concentration giving half of the maximal activity seen. Consider `ClC1C(Cl)C(Cl)C(Cl)C(Cl)C1Cl` (configuration not stated), for which the call in [2], in [3], in assay [4], in assay [5], in [6] and in [7] was inactive. Besides, the molecule was called inactive in assay [8], in assay [9], in [10], in assay [11], in [12] and in assay [13]. Moreover, the outcome in [14], in [15], in [16], in assay [17] and in assay [18] was inactive. In addition, the AC50 in [12] is 16 µM (active); in assay [13], 61.8 µM (active); in assay [14], 65.5 µM (active); in assay [15], 47.9 µM (active); in assay [17], 10.5 µM (active); in assay [18], 11 µM (active) and 5.74 µM (active).
For the molecule `O=C(Nc1ccccc1)Nc1cnns1`, the AC50 in assay [1] is 90.8 µM (active); in [2], 93.6 µM (active); in assay [4], 91.6 µM (active); in [5] it was 78 µM (active); in assay [14] it was 50 µM (active); in assay [19], 82.7 µM (active). For the same molecule, the concentration at half-maximal activity (AC50) in assay [15] and in assay [17] was 50 µM (active) in each case. Besides, the molecule was called inactive in assay [3], in assay [6], in assay [7], in [8], in [9] and in [10]. Further, the molecule was classed as inactive in assay [11], in assay [12], in assay [13], in assay [16] and in assay [18].
For `COC(=O)c1ccccc1S(=O)(=O)NC(=O)Nc1nc(C)nc(OC)n1`, the outcome in assay [2], in assay [3], in [4], in assay [5], in [6] and in assay [7] was inactive. Also, the outcome in assay [8], in assay [9], in assay [10], in assay [11], in [12] and in [13] was inactive. Also, the molecule was classed as inactive in assay [14], in assay [20], in [15], in assay [16], in assay [17] and in [18]. For the same molecule, the concentration at half-maximal activity (AC50) is 63.1 µM (active) in [15] and 27.1 µM (active) in assay [17].
Consider `O=C(NC(=O)c1c(F)cccc1F)Nc1ccc(OC(F)(F)C(F)OC(F)(F)F)c(Cl)c1` (configuration not stated), for which the molecule was classed as inactive in assay [1], in [2], in assay [3], in assay [4], in assay [5] and in assay [6]. For the same molecule, the molecule was called inactive in [7], in assay [8], in [10], in assay [11], in assay [12] and in [13]. Besides, the molecule was classed as inactive in [14], in assay [20], in assay [15] and in assay [16]. In addition, in assay [17], the concentration at half-maximal activity (AC50) is 14.2 µM (active).
